LmPK inhibitor = LmPK (Leishmania mexicana) enzyme inhibition | Q27686 | purified LmPK, Kinase-Glo ATP luminescence, 1 h | Potency, µM (highest dose often 57.5 µM), most hits filed as inhibitors | hit rate 0.37% among 290,000
Target sequence (Q27686 whole entry, looked up): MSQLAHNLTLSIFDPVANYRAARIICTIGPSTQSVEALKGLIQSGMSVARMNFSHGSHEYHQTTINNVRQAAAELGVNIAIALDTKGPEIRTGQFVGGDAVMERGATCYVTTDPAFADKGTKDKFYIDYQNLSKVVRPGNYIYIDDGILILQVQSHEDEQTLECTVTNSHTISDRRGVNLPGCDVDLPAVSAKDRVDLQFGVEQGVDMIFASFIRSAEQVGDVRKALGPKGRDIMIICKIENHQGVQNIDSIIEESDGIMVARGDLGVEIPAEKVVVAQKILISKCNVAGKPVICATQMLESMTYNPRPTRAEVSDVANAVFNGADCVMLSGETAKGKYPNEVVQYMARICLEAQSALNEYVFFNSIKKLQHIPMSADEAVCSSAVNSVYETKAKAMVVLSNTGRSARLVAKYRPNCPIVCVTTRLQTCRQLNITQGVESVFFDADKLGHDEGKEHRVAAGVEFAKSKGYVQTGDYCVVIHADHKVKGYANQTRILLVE
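In 50 mM imidazole pH 7.2 with 7 mM MgCl2, LmPK (0.1 nM) turned over PEP (0.5 mM) and ADP (0.1 mM) for 1 h at room temperature. Luciferase read-out of ATP.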
NS1 inh = blocks influenza NS1 protein function; Potency, µM (highest dose often 46.1 µM); hit rate 0.4% among 270,000; calls by dose curve; also: actives are rising curves; nearly all actives have a fitted effect of over 50% in size
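Compounds were scored for reversing the slow growth caused by influenza A NS1 in S. cerevisiae, measured by optical density at 600 nm. Assay medium contained 2% galactose at pH 6.0; NS1-free yeast of the same strain were the positive control.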
Giardia FBPA inh = blocks Giardia fructose-bisphosphate aldolase activity; A8B2U2; purified Giardia FBPA; Potency, µM (series often up to 59.6 µM), actives largely listed as inhibitors; hit rate 0.71% among 290,000; also: nearly all actives have a fitted effect of over 55% in size
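40 nM FBPA preincubated 10 min at RT with compound (up to 57.5 uM final), then substrate plus GAPDH/TPI/NAD/arsenate coupling and diaphorase/resazurin added. Fluorescence read after 20 min at RT, 525/598 nm.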
CHX counter = counter-screen hit for Shiga toxin inhibitors, cycloheximide | cell reporter, cycloheximide protein synthesis inhibition counterscreen | max response, % | hit rate 12% among 300,000 | AID 2314; in the data active = max response mostly above about 13%, no sharp cut-off; inactive = mostly below about 14%; also: read at 38.3 µM for the half of the compounds with a filed dose
Shiga toxin inh = Shiga toxin inhibition. Vero cells, Shiga toxin protein synthesis inhibition reporter. inhibition, % at 38.7 µM. hit rate 9.2% among 290,000; in the data active = inhibition mostly above about 28%, no sharp cut-off; inactive = mostly below about 43%
Of the large screens only hits and unclear results are named; the others gave an inactive call. A selection: hits, their analogues and other compounds. The true share with any hit is near 14%. Unless noted, calls follow the shape of the dose curve; as a rule, active = well fitted curve in the direction sought with a large enough effect; inconclusive = small, poorly fitted or top-dose-only effect, or another doubt; inactive = no such curve, though single readings can be large; an effect the other way counts as inactive or inconclusive.

COCCSc1nc(N)c(NC(=O)c2ccco2)c(=O)[nH]1	none
Cc1ccc(-c2nnc(Cc3ccc([N+](=O)[O-])cc3)o2)cc1	CHX counter 56, Shiga toxin inh 69 (no result: NS1 inh)
CC(C)c1ccc(C2NC(=O)c3ccccc3O2)cc1 (stereo not drawn)	CHX counter 19, Shiga toxin inh 101
Cc1cc(C)n2nc(CNS(=O)(=O)c3cccc([N+](=O)[O-])c3)nc2n1	none
COc1ccccc1Nc1nc2c(s1)CCC2	CHX counter 36, Shiga toxin inh 68
CCC(=O)c1ccc(OCC(O)CN2CCN(S(=O)(=O)c3ccc(NC(C)=O)cc3)CC2)cc1 (stereo not drawn)	none
O=C(CC(c1cccs1)S(=O)(=O)c1ccccc1)c1ccc(F)cc1 (stereo not drawn)	CHX counter 51.9, Shiga toxin inh 33.1
O=C(Nc1nc2ccccc2[nH]1)c1ccc([N+](=O)[O-])cc1	CHX counter 28.2, Shiga toxin inh 91.6 (no result: NS1 inh)
N#Cc1nc(-c2cccc3ccccc23)oc1N1CCCCC1	CHX counter 22.4
Fc1ccc(-c2nnc(Cc3nnc(-c4ccc(F)cc4)o3)o2)cc1	none
COc1ccccc1-c1nnc2n1N=C(c1c(OC)cccc1OC)CS2	none (no result: LmPK inhibitor, NS1 inh)
Cc1ccc(Nc2nc(N)nc(CN3CCN(C)CC3)n2)cc1	CHX counter 32.2
CCCCCc1cc(O)c2c3c(c(=O)oc2c1)CN(C)CC3	none
O=[N+]([O-])c1ccc(NC(=S)NCCc2ccccc2)cc1	CHX counter 28.2, Shiga toxin inh 63.7
Cc1c([N+](=O)[O-])c(C(=O)NC2CCCCC2)nn1C	none (no result: Giardia FBPA inh)
CCOc1ccc2nc(NS(=O)(=O)Cc3ccccc3)sc2c1	CHX counter 20.5
CC(C)n1cnc2c(oc3ccccc32)c1=O	CHX counter 32, Shiga toxin inh 67
N=C1SC(c2ccccc2)C(=O)N1c1ncc(Cc2ccccc2)s1 (stereo not drawn)	CHX counter 18, Shiga toxin inh 56
O=c1[nH]c2ccccc2c2cn(-c3ccccc3)nc12	CHX counter 17.6, Shiga toxin inh 60.5
COC(=O)C/C=C\[C@@H](C)[C@@H](/C=N\O[C@@H](C)c1cn([C@H]2COC[C@H]2O)nn1)OC	none (no result: LmPK inhibitor, NS1 inh, CHX counter, Shiga toxin inh)
CC(C)(C)Cc1nnc(NC(=O)c2ccco2)s1	CHX counter 32, Shiga toxin inh 42
Cc1ccccc1Cn1cc(NC(=O)c2cc(-c3ccco3)on2)cn1	Shiga toxin inh 61 (no result: NS1 inh)
Cc1cc2ncn(/N=C/c3ccc(-c4ccccc4)o3)c2cc1C	none
CCCCc1cc(C(=O)Cc2ccccn2)c(O)cc1O	none
Nc1c(C(=O)C2CC2)sc2nc3c(cc12)CCC3	CHX counter 43, Shiga toxin inh 66
CC(C)(C)c1cc2nc(N)nc(N)n2n1	none
C/C(=N/NC(=O)c1cccs1)c1cccc(N)c1	CHX counter 42.7, Shiga toxin inh 87.9
O=S(=O)(c1ccc(-c2csc(Nc3ccc(F)cc3)n2)cc1)N1CCCC1	none
CC(C)CC(=O)Nc1ccc(S(=O)(=O)Nc2nccs2)cc1	none
COC(=O)C/C=C\[C@@H](C)[C@@H](/C=N\OC[C@@H](O)COCc1ccco1)OC	none (no result: LmPK inhibitor, NS1 inh, CHX counter, Shiga toxin inh)
COc1cc(NS(=O)(=O)c2ccc(N/C=C\C(=O)c3ccc(OC)c(OC)c3)cc2)nc(OC)n1	none
CC/C(=N\NC(=O)c1ccccc1Cl)c1c(O)n(C2CCCCC2)c(=O)[nH]c1=O	CHX counter 14 (no result: Giardia FBPA inh)
CCOc1cc(C(=S)N2CCOCC2)ccc1OC(=O)c1ccc(C)cc1	none
Nc1ncnc2c1ncn2[C@@H]1O[C@H](CO)[C@H](O)[C@H]1O	none (no result: LmPK inhibitor, CHX counter, Shiga toxin inh)
Cc1ccsc1/C=N/NC(=O)c1ccc2nc[nH]c2c1	CHX counter 21, Shiga toxin inh 32
CCOc1ccc(NC(=O)c2cc(Cl)nc3ccccc23)cc1	none
COC(=O)CCC(=O)c1oc2ccc(Br)cc2c1N	CHX counter 41, Shiga toxin inh active
CSc1ccccc1NC(=O)c1cc(-c2cccs2)on1	Shiga toxin inh 56
N#C/C(=C\c1ccccc1C(F)(F)F)C(=O)Nc1ccccc1	CHX counter 17
Cc1ccc(-c2cc3ccccc3nc2N)cc1	CHX counter 18, Shiga toxin inh 71
CCOC(=O)c1sc(=NC(=O)CCSc2ccccc2)n(C)c1C	CHX counter 17.2
COc1ccc(N2CCN(S(=O)(=O)c3cn(C)cn3)CC2)cc1	none
CCOC(=O)c1cnc2ccccc2c1Nc1ccc(C(=O)O)cc1	none
CCOc1ccc(NC(=O)[C@@H]2CCC(=O)N2C2OC(=O)c3ccccc32)cc1 (stereo partly drawn)	none
COCCNC(=O)/C(C#N)=C/c1cc(C)n(C2CCCCC2)c1C	CHX counter 28.5, Shiga toxin inh 69.4 (no result: NS1 inh)
CC(=O)c1ccc(OCC(=O)Nc2ccccc2C(=O)NC2CC2)cc1	none (no result: Giardia FBPA inh)
CC1CCCN(C(=O)CSc2nc3ncccc3[nH]2)C1 (stereo not drawn)	CHX counter 14.9, Shiga toxin inh 33.1
C=CCNC(=S)Nc1ccc(Br)cc1F	none
Cc1nc(C)c(C(=O)Nc2cccc(F)c2)s1	CHX counter 19, Shiga toxin inh 35
O=C(NCc1ccccc1)c1ccc(OC2CSC2)cc1	CHX counter 12
O=C(c1ccc(F)c(F)c1)N1CCCc2ccccc21	none
CCCCNc1nc(C)nc2c1nc(-c1ccccc1)n2C1CCN(Cc2ccccc2)C1 (stereo not drawn)	none (no result: LmPK inhibitor, NS1 inh, CHX counter, Shiga toxin inh)
Cc1cccc(NC(=S)NCCC(C)C)c1	CHX counter 20.4
Cc1ccnc(N2C(=O)c3cccc4c([N+](=O)[O-])ccc(c34)C2=O)c1	none
Cc1cccc(C)c1NC(=O)CCCSc1nc2ccccc2s1	none
C=CCC(C)(Nc1ccccc1)C(=O)OCC (stereo not drawn)	none (no result: LmPK inhibitor, NS1 inh, CHX counter, Shiga toxin inh)
CCN1CCN(C(=O)c2ccc(-c3nc4ccccc4s3)s2)CC1	CHX counter 42, Shiga toxin inh 103 (no result: NS1 inh)
CCn1c(SCC#N)nc2ccccc2c1=O	none
COc1cccc(OC)c1C1=Nn2c(nnc2-c2ccccc2O)SC1	none (no result: LmPK inhibitor, NS1 inh)
C[C@@H]1Cc2ccccc2N1NC(=O)c1ccc(Cl)c(S(N)=O)c1 (stereo partly drawn)	none (no result: LmPK inhibitor, NS1 inh, CHX counter, Shiga toxin inh)
Cc1ccc(C)c(NC(=O)c2cc3c([nH]c4ccccc43)c(C)n2)c1	none
O=C(O)CN1C(=O)C(=O)N(Cc2ccccc2F)C1=O	none
COc1cc(C(=O)Nc2ccc(S(=O)(=O)Nc3cnc4ccccc4n3)cc2)cc(OC)c1OC	NS1 inh inconclusive
Cc1cccc(OCc2nnc(SCC(=O)Nc3ccc(N4CCOCC4)cc3)o2)c1	none
CCOC(=O)N1CCN(C(=O)c2ccc(N(C)S(=O)(=O)c3ccc(C)cc3)cc2)CC1	none (no result: Giardia FBPA inh)
COc1cccc2c1N(C)C(=O)CC21C=CC(=O)C=C1	none (no result: LmPK inhibitor, NS1 inh)
c1cncc(-c2nc3c(ccc4ccccc43)[nH]2)c1	CHX counter 12, Shiga toxin inh 77
Cc1cc(C)cc(NC(=S)Nc2cccc3ccccc23)c1	none (no result: Giardia FBPA inh)

Source: PubChem BioAssay (National Center for Advancing Translational Sciences (NCATS))
